Screening data (PubChem)
Hits are enriched below; roughly 2.4% of the tested compounds scored in any of these assays.
D2 PAM-1 – HTS Assay for Positive Allosteric Modulators of the Human D2 Dopamine Receptor: Primary Screen for Potentiators; 340,000 tested, 0.34% active; potentiation, % at 10 µM; AID 485347, 2010; HEK293 T-REx D2, calcium flux, EC20 dopamine potentiation;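 active = potentiation over 3 SD above the plate norm, cut at about 30% in these data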
Target sequence (P14416 whole entry, looked up): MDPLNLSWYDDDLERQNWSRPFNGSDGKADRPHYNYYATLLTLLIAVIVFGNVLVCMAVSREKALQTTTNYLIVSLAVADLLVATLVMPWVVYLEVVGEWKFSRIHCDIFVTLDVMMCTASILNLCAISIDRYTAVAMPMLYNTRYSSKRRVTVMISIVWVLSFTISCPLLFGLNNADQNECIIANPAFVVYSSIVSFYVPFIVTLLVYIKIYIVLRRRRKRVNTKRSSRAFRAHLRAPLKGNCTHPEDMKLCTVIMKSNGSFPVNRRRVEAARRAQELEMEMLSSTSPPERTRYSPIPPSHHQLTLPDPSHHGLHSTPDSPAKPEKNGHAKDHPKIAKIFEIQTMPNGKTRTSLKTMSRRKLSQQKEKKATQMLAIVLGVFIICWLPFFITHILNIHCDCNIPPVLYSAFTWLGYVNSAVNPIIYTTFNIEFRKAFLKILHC
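Tetracycline-induced HEK293 T-REx cells force-coupled to calcium signalling expressed D2; compounds were pin-added after a 10 s baseline, read kinetically 180 s, then an EC20 dopamine challenge followed with a further 180 s calcium read.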
D2 ag-1 – Beta-Arrestin HTS for Positive Allosteric Modulators of the Human D2 Dopamine Receptor: Agonists; D(2) dopamine receptor (Homo sapiens), P14416; DiscoveRx PathHunter D2 beta-arrestin, luminescence, 90 min; 100% = 57 uM dopamine signal; activation, % (concentration not given with the values); 360,000 tested, 0.084% active; in the data active = activation above about 40%
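DiscoveRx PathHunter D2 beta-arrestin cells (2,100/well) attached overnight, then compound-stimulated 90 min at 37 C in HBSS/10 mM HEPES/0.1% Tween-20 buffer; beta-galactosidase complementation read by luminescence after 1 h at ambient temperature. Dopamine 57 uM final (EC100) as control.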
D2 PAM-2 – Beta-Arrestin HTS for Positive Allosteric Modulators of the Human D2 Dopamine Receptor: Potentiators. 360,000 tested, 0.23% active. D(2) dopamine receptor (Homo sapiens), P14416. potentiation, % (no concentration beside the values). DiscoveRx D2 beta-arrestin cells, luminescence, 90 min; 100% = 57 uM dopamine signal; in the data active = potentiation above about 50%
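PathHunter beta-arrestin assay in DiscoveRx D2 cells. Compounds were added with an EC20 of dopamine (50 nM final) for 90 min at 37 deg C. Luminescence was read 1 h after detection reagent, with 57 uM dopamine as the EC100 control.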
D2 ag-2 – HTS Assay for Allosteric Agonists of the Human D2 Dopamine Receptor: Primary Screen for Agonists; 340,000 tested, 0.53% active; HEK293 T-REx D2 cells, calcium flux agonist mode; activation, % at 2 µM;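 active = activation over 3 SD above normal in the single-dose calcium agonist read, cut at about 30% in these data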
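Calcium-flux readout, 1 cycle/sec over 180 s following compound pin transfer, in inducible HEK293 Trex D2 cells (force-coupled); dopamine controls included. Positive calcium responses during this window marked compounds as potential agonists.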
D2 antag – HTS Assay for Allosteric Antagonists of the Human D2 Dopamine Receptor: Primary Screen for Antagonists; D(2) dopamine receptor (Homo sapiens), P14416; HEK293 TREx D2 cells, calcium flux, dopamine EC80; inhibition, % at 10 µM; 340,000 tested, 2% active; in the data active = inhibition above about 30%; inactive = below that, where a call was filed
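Antagonism is scored as inhibition of an EC80 dopamine-evoked calcium signal in a force-coupled, tetracycline-inducible HEK293 T-REx D2 line, with compound present 180 s before agonist.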
Each line names hits and unclear results; the compound was inactive in the other large screens.

CCC(C)NC(=O)C(CCSC)NC(=O)c1ccccc1 (configuration not stated)	none
c1ccc2oc(-c3csc(N4CCOCC4)n3)cc2c1	D2 PAM-1 31
Cn1c2ccccc2c2c(C(=O)N3CCN(c4ccccn4)CC3)cn(C3CCCC3)c(=O)c21	D2 antag 31
COc1ccc2c(c1)CCC1C2=NN(/C(C)=C\C(C)=O)C1c1ccc(F)cc1 (configuration not stated)	D2 ag-1 inconclusive
Nc1ccc(-c2c3ccc(=O)cc-3oc3cc(O)ccc23)cc1C(=O)O	D2 ag-2 92
O=C1c2ccccc2C(=O)N1CCCc1nc(-c2ccccn2)no1	D2 antag 35.9
CCOC(=O)C1=C(CN2CCCCC2)NC(=O)NC1c1ccc(C)cc1 (configuration not stated)	none (no result: D2 ag-1, D2 PAM-2, D2 antag)
O=C(Nc1cccc(-n2cnnn2)c1)c1ccc(C(F)(F)F)cc1	D2 antag 57
COc1ccc(C(=O)C(C)OC(=O)c2sc(C)nc2C)cc1 (configuration not stated)	D2 antag 31
Cc1ccccc1OCC(O)CN1CCCCC1 (configuration not stated)	none
CCc1nnc2c(N3CCN(c4cccc(C(F)(F)F)c4)CC3)nc3ccccc3n12	none (no result: D2 ag-1, D2 PAM-2, D2 antag)
O=C(CN1C(=O)C(c2ccc(F)cc2)=NC12CCCCCC2)Nc1ccccc1Cl	none (no result: D2 ag-1, D2 PAM-2, D2 antag)
COc1ccc(NC(=O)NCc2ccncc2)c(OC)c1	none
Cc1cc(NC(=O)CCc2ccc(-c3ccccc3)o2)no1	D2 antag 32.5
C=CCOc1c(Br)cc(/C=C(\C#N)C(N)=O)cc1OC	none
COc1ccccc1N1CCN(C(=O)Cn2c(=O)nc(-c3ccccc3)c3cc(Cl)ccc32)CC1	none (no result: D2 ag-1, D2 PAM-2, D2 antag)
CCOC(=O)C1=C(CN2CCN(C(=O)c3ccco3)CC2)NC(=O)NC1c1ccc(C)cc1 (configuration not stated)	D2 antag 37
Cc1cc(C)nc(SCC(=O)N2CCc3ccccc32)n1	none (no result: D2 PAM-1, D2 ag-2, D2 antag)
O=C(Nc1cccnc1)C1COc2ccccc2O1 (configuration not stated)	D2 PAM-1 41
O=C(CN1CCCCC1)N1CCN(c2ccccc2)CC1	none
CC(=O)c1ccc(OCC(O)CN2CCOCC2)cc1 (configuration not stated)	none
O=C(Cn1cc(SCc2c(F)cccc2Cl)c2ccccc21)N1CCCCCC1	none (no result: D2 ag-1, D2 PAM-2, D2 antag)
CCN=c1scc(C)n1/N=C/c1cc(Br)c(O)c(Br)c1	none
CC1(C)Cc2c(sc(/N=C/N3CCCC3)c2C#N)C(C)(C)N1	D2 antag 33
O=C(Nc1ccc(Cl)c(C(F)(F)F)c1)N1CCCC(O)C1 (configuration not stated)	D2 antag 30.4
Cc1ccc(SCc2cc(-c3ccc(Cl)cc3)no2)cc1	D2 PAM-1 32 (no result: D2 ag-2, D2 antag)
COc1cccc(CNC(=O)CCc2cn(Cc3ccccc3Cl)c3ccccc23)c1	none (no result: D2 PAM-1, D2 ag-1, D2 PAM-2, D2 antag)
O=S1(=O)CCOC[C@H](c2ccccc2)N1Cc1ccccc1	D2 antag 30
Cc1nc2sc(C(=O)Nc3ccc(F)cc3)c(N)c2c(-c2ccc(Br)cc2)c1C(=O)Nc1ccc(Cl)cc1	none (no result: D2 ag-1, D2 PAM-2, D2 antag)
COc1ccc(Cn2c(=O)c3oc4ccccc4c3n(Cc3ccccc3)c2=O)cc1	none (no result: D2 ag-1, D2 PAM-2, D2 antag)
Cn1c(=O)c(C(=O)CN2CCOCC2)c(N)n(Cc2ccccc2)c1=O	none
CCC(C(=O)O)N1C(=O)c2ccccc2C1=O (configuration not stated)	D2 antag 37
COC(=O)C/C=C/[C@@H](C)[C@@H](/C=N/OC[C@@H](C)[C@H](OCc1ccccc1)C(C)C)NS(=O)(=O)c1ccc(C)cc1	none (no result: D2 ag-1, D2 PAM-2, D2 ag-2, D2 antag)
CC(=O)c1cccc(NC(=O)Cn2c(=O)c(CNc3ccc(C)cc3)cc3cc4c(cc32)OCCO4)c1	none (no result: D2 ag-1, D2 PAM-2, D2 antag)
CNc1snc(C)c1C(=O)OCC(=O)N(C)Cc1ccccc1	D2 ag-1 inconclusive, D2 antag 35
